# Most compounds without a hit are left out; they make up all but 4.5% or so of the library.
# DAX1 inh-1: NR0B1 (DAX1) inhibition | HEK293 Gal4-DAX1 luciferase reporter, luminescence | inhibition, % at 6.75 µM | P51843 | 0.99% of 340,000 active;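 active = inhibition above the mean over all tested compounds plus 3 SD, cut at about 4.2% in these data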;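 also: 0% = DAX1-transfected cells with DMSO and 100% = empty-vector control cells with DMSO; inhibition shows as a rise in luminescence from relieved DAX1 repression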
# Target sequence (P51843 207-470 limits assumed): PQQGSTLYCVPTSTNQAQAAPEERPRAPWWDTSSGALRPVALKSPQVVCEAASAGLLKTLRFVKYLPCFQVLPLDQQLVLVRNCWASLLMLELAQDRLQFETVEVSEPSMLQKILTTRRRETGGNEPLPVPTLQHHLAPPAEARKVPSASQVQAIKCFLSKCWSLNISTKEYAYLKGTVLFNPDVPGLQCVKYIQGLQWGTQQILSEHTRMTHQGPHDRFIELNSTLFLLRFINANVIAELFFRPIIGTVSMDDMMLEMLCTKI
# FXN GAA850 act: frataxin GAA850 promoter activation; 0.56% of 360,000 active; HEK293 lucGAA850 FXN promoter luciferase reporter, 24 h; percent of 10 µM SAHA response; activation, % at 6 µM;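 active = activation above the average of all compounds screened plus 3 SD, cutoff fixed separately per campaign, cut at about 7.5% in these data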;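 also: 0% = DMSO wells and 100% = 10 µM SAHA wells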
# DAX1 inh-2: inhibitors of DAX1 repression of SF-1 activated StAR promoter; HEK293T StAR-luciferase reporter, SF-1/DAX-1 repression relief; inhibition, % at 6.8 µM; 1.1% of 370,000 active; AID 652010;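 active = inhibition above the mean over all tested compounds plus 3 SD, cut at about 3.6% in these data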;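 also: 0% = DAX-1 cells with DMSO and 100% = cells lacking DAX-1 with DMSO; higher inhibition means more luminescence from relief of DAX-1 repression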
# hgDAF-12 ag: hgDAF-12 agonism, primary luciferase screen; AID 687014; activation, % at 6.8 µM; 1.8% of 370,000 active; HEK293 GAL4-hgDAF12 UAS-luciferase reporter, agonist luminescence; normalized to butyrate control;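 active = activation above a cutoff set at the mean of all screened compounds plus 3 SD, cut at about 10% in these data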;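 also: 0% = DMSO wells and 100% = sodium butyrate wells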
# ssDAF12 agonist: activators of S. stercoralis DAF-12 nuclear receptor | HEK293 ssDAF-12/GRIP1 lit1-tk-luc reporter, luminescence; % of 3 µM dafachronic acid response | AID 652126 | activation, % at 6.8 µM | 1% of 370,000 active;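 active = activation above the mean over all tested compounds plus 3 SD, cut at about 0.9% in these data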;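 also: 0% = DMSO-only wells and 100% = 3 µM delta7-dafachronic acid wells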
# hcDAF-12 act: activates DAF-12 receptor from parasite H. contortus. HEK293 hcDAF-12 lit1-tk-luc reporter, luminescence; 0% DMSO, 100% Δ7-dafachronic acid. activation, % at 6.8 µM. 1.4% of 370,000 active. AID 652067;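 active = activation above the mean of all tested compounds plus 3 SD, cut at about 5.5% in these data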;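 also: 100% = response to 3 µM Δ7-dafachronic acid high control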
# Numbers without * were called inactive; / = not tested or not shown.
SMILES,DAX1 inh-1,FXN GAA850 act,DAX1 inh-2,hgDAF-12 ag,ssDAF12 agonist,hcDAF-12 act
C=CCOC(=O)C1=C(C)OC(N)=C(C#N)C1c1ccco1 (stereo not drawn),8.4*,0,0,-1,-1,-1
c1ccc2c(c1)Nc1cc3ccccc3cc1S2,1,4,0,7,0,6.5*
COC(=O)[C@]12C[C@H](CC(=O)NCc3ccc(C)o3)C(=O)N(CCC3=CCCCC3)C1=C[C@H](C(C)C)O[C@@H]2C1CC1,/,/,0,-1,2.1*,-1
COc1ccccc1/C=C/C(=O)OCC(=O)Nc1ccc2c(c1)OCCO2,0,1,0,0,-1,0
Cc1ccc(N(CC(=O)NCCc2ccccc2)C(=O)CCC(=O)Nc2cc(C)ccn2)cc1,5.4*,0,0,0,-1,1
CN(C)c1ccc(N/C=C/C(=O)c2ccccc2)cc1,1,-5,-1,2,-1,0
CN1CCN(c2cnn(-c3ccccc3)c(=O)c2Br)CC1,0,2,1,3,-1,0
CCNc1nc(NCC)n2c(SCC(=O)c3ccccc3F)nnc2n1,1,2,0,0,-1,0
COc1cc(C=Nn2c(-c3ccc(F)cc3)n[nH]c2=S)ccc1OCc1ccccc1,/,/,1,-2,-2,-1
CC1(C)CC2CN(Cc3ccccc3)S(=O)(=O)N2C1 (stereo not drawn),/,/,/,2,-1,2
O=C(CSc1nnc(-c2ccccn2)n1-c1ccccc1)Nc1ccc2c(c1)OCCO2,/,/,-2,1,-2,-1
COc1cccc(N(C)C(=O)[C@@H](C2CC2)[C@@H](O)c2ccc(Cl)cc2)c1,/,/,-1,0,-1,1
CCOC(=O)c1[nH]c2c(c1-c1ccccc1)C(=O)CC(c1ccccc1)C2 (stereo not drawn),6.6*,-2,2,6,-1,0
CCOc1ccccc1C(=O)Nc1ccc(C(=O)NCC2COc3ccccc3O2)cc1 (stereo not drawn),/,/,-1,-5,-1,-3
CCOC(=O)CC[C@H](NC(=O)[C@@H]1CC=C[C@@H]2CCN(Cc3ccc(Cl)cc3)C(=O)[C@@H]21)C(=O)OCC,/,/,/,2,-1,-2
O=[N+]([O-])c1cc2c(c(CSc3ncccn3)c1)OCOC2,6.9*,5,0,4,1,1
CCn1ccc(C(=O)Nc2ccccc2SC)n1,0,4,1,11*,-1,1
Cc1ccc(S(=O)(=O)N2CCCC2C(c2ccccc2O)c2cn(C)c3ccccc23)cc1 (stereo not drawn),/,/,-1,-4,-2,-1
Clc1ccc(SCc2cn3ccccc3n2)cc1,2,3,1,12*,-1,2
Cc1ccccc1OCCCC(=O)NCc1ccco1,4.4*,-1,-1,1,-1,-2
Cc1ccc(C)c(N(CC(=O)NC(C)C)C(=O)CCC(=O)Nc2ccccn2)c1,1,0,0,0,-1,2
CC(C)c1ccc(/C=N/NC(=O)C2CCCC2)cc1,0,6,4,8,0,6.0*
Cc1cc(C)cc(N(CC(=O)NC2CCC(C)CC2)S(=O)(=O)c2cccs2)c1 (stereo not drawn),/,/,0,6,-1,0
Cc1nc(NCCCN2CCOCC2)c2cnn(-c3ccccc3)c2n1,1,3,2,12*,0,4
O=C(c1cc2ccccc2oc1=O)N(Cc1cccs1)C1CCS(=O)(=O)C1 (stereo not drawn),1,2,1,7,1,5.8*
SMILES,DAX1 inh-1,FXN GAA850 act,DAX1 inh-2,hgDAF-12 ag,ssDAF12 agonist,hcDAF-12 act
COc1ccc2[nH]c3c(c2c1)CCNC3=O,1,-6,0,11*,-2,1
N#Cc1ccc(NC(=S)/N=C(\N)c2ccccc2)cc1,/,/,-1,8,0,2
Cc1cc(NC(=O)CSc2nc3c(sc4ccccc43)c(=O)n2CCCN2CCOCC2)n[nH]1,2,-3,-1,11*,-1,0
COc1ccc(S[C@]2(C(=O)N3CCCC3)CC(=O)N[C@@H]2c2ccc(OC)cc2)cc1,/,/,-1,-2,-1,-2
COC(=O)[C@]12C[C@H](CC(=O)NCc3cccs3)C(=O)N(CCC3=CCCCC3)C1=C[C@H](C(C)C)O[C@@H]2C1CC1,/,/,-1,3,-2,1
O=C([C@@H]1C[C@H]1c1ccccc1)N1CC[C@H]2[C@H](CCCN2Cc2ccc(F)cc2)C1,/,/,-1,0,-2,-2

# From PubChem BioAssay
